PubChem BioAssay (NCATS)
“And” between values parts separate entries of the source, which are not always exact repeats. Identical values can stand only once. Results filed as inconclusive are left out. Some compounds were tested as several samples or in several runs, with calls that do not always agree. The source made the active and inactive calls. Unless noted, the call rests on the fitted dose curve; in most records, active means well fitted curve in either direction with a large enough effect (not every such curve was filed as active); inconclusive means small, poorly fitted or top-dose-only effect, or another doubt; inactive means flat fitted curve, though single readings scatter.

Legend:
[1] = AP1 Signaling Pathway (AID 357); details: ME-180 (cervical carcinoma) AP-1-bla reporter, EGF-induced, beta-lactamase ratio, 5 h; at 38 µM (top of the series) unless noted;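 further: ME-180 reporter cells stimulated with EGF at its EC50 level; on the % scale 0 is the no-effect control and ±100 the full control effect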
Method in brief: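 Cells are seeded overnight, exposed to compound titrations and an EC50 level of EGF for 5 hours at 37 °C, then loaded with CCF4 dye for 2.5 hours. Beta-lactamase activity under the AP-1 element is read as a blue/green ratio.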

[2] = biological target: Cytochrome P450 1A2 (Homo sapiens) (UniProt P05177); assay: p450-cyp1a2 (AID 410; calls by dose curve; further: potency means the concentration at half of the fitted maximal effect;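 on activity change, negative = inhibition: -100% = full effect of reference inhibitor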)
Sequence of Cytochrome P450 1A2 (Homo sapiens) (P05177 whole entry, looked up): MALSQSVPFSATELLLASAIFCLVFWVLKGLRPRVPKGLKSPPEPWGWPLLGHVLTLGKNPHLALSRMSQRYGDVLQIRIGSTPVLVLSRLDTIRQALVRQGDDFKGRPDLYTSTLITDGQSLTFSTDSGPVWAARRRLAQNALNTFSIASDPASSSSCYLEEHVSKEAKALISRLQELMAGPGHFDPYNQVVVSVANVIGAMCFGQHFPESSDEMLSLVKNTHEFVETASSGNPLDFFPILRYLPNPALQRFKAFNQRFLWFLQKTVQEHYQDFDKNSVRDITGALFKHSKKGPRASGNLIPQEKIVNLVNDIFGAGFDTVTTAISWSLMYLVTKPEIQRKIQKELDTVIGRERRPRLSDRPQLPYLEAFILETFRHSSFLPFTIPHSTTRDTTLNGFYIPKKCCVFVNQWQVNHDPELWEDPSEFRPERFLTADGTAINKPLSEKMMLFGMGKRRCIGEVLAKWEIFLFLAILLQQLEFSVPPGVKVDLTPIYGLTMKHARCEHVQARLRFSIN
Method in brief: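 20nM CYP1A2, 100uM Luciferin-ME (=Km), 100mM KPO4; cpd 10 min RT; +NADPH regen, 60 min RT; stop/detect 20 min; luminescence. Normalized to furafylline 57 uM = full inhibition.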

[3] = NFAT Signaling Pathway (AID 444); details: Jurkat NFAT-bla M1, carbachol, beta-lactamase ratio, 5 h; at 38 µM (top of the series) unless noted;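 further: carbachol stimulus at about its EC50 of 1 µM final; on the % scale 0 is the no-effect control and ±100 the full control effect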
Method in brief: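 Jurkat cells with NFAT-driven β-lactamase reporter and co-expressed M1 receptor, stimulated with carbachol (final 1 uM, ~EC50), compound titration, 5 h at 37 °C. CCF4 loaded 1 h at RT; 460/530 nm ratio gave %activity and AC50.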

Structure (SMILES) | activity change, negative = inhibition [1] | Potency [2] | activity change, negative = inhibition [3]
CCCc1c(OCCCOc2ccc(OCC(=O)O)cc2)ccc(C(C)=O)c1O | -9.01% (inactive) | 31.6 µM (active) | -26.4% (inactive)
CCN1C(=O)C=CC1=O | -2.69% (inactive) | inactive | 4.62% (inactive)
NC(N)=[N+]1CCc2ccccc2C1 | -5.39% (inactive) | inactive | 1.51% (inactive)
O=c1[nH]ccc2c(O)cccc12 | -7.94% (inactive) | 15.8 µM (active) | -6.89% (inactive)
O=C(O)c1ccccc1Nc1ccccc1 | 4.51% (inactive) | 15.8 µM (active) | 6% (inactive)
CC(C)(CO)Cc1cc(C(C)(C)C)c(O)c(C(C)(C)C)c1 | 4.82% (inactive) | 31.6 µM (active) and 25.1 µM (active) | -10.6% (inactive)
COc1ccccc1N1CCN(CCCCNC(=O)c2ccc3ccccc3c2)CC1 | 1.71% (inactive) | 20 µM (active) and inactive | -13.3% (inactive)
O=C(O)c1cc(=O)cc(C(=O)O)[nH]1 | -11.2% (inactive) | inactive | -5.4% (inactive)
O=c1[nH]c2cc(Cl)ccc2c(O)c1-c1ccc(Oc2ccccc2)cc1 | 3.01% (inactive) | 10 µM (active) | -0.707% (inactive)
CC(=O)N[C@@H](Cc1c[nH]c2ccccc12)C(=O)OCc1cc(C(F)(F)F)cc(C(F)(F)F)c1 | 10.1% (inactive) | 31.6 µM (active) | 19.5% (inactive)
NC(=Nc1ccccc1)NC(=O)c1nc(Cl)c(N)nc1N | -5.68% (inactive) | 12.6 µM (active) | 21.6% (inactive)
CN1CCN(c2nc3cc(C(F)(F)F)ccc3n3cccc23)CC1 | -17.4% (inactive) | 200 nM (active) and 39.8 nM (active) | 28.4% (inactive)
c1ccc2nc(C3=NCCN3)ccc2c1 | -2.57% (inactive) | 5.01 µM (active) and 794 nM (active) | -13% (inactive)
CSC(=N)N | -0.186% (inactive) | inactive | 4.79% (inactive)
C[C@](Cc1ccc(O)c(O)c1)(NN)C(=O)O | -13.3% (inactive) | 31.6 µM (active) | 8.6% (inactive)
Cn1c(=O)[nH]c2ncn(C)c2c1=O | 0.808% (inactive) | inactive | -1.89% (inactive)
CC(C)NC[C@H](O)COc1cccc2ccccc12 | – | 0.2 µM (active) | –

Structure (SMILES) | activity change, negative = inhibition [1] | Potency [2] | activity change, negative = inhibition [3]
NC1(C(=O)O)CC1 | 11.9% (inactive) | – | -11.2% (inactive)
CC[C@H](NC(=O)c1c(C)c(-c2ccccc2)nc2ccccc12)c1ccccc1 | – | inactive and 7.94 µM (active) | 2.54% (inactive)
Cc1cc2c(cc1Cl)N(C(=O)Nc1ccnc3ccccc13)CC2 | -29.6% (inactive) | – | 4.5% (inactive)
c1ccc(CN2CCC3(CCCc4ccccc43)CC2)cc1 | 11.9% (inactive) | – | -19.1% (inactive)
N[C@@H](Cc1ccc(O)c(I)c1)C(=O)O | 9.71% [at 17.2 µM] (inactive) | – | -2.26% [at 17.2 µM] (inactive)
C/C(=C\c1ccc(C(=O)O)cc1)c1ccc2c(c1)C(C)(C)CCC2(C)C | – | inactive | –
O=C(O)C1CCNCC1 | -3.06% (inactive) | – | 11.3% (inactive)
CCCC(=O)NCCc1c2n(c3ccc(OC)cc13)CCCc1ccccc1-2 | – | – | -6.48% (inactive)
O=C(O)c1ccccc1Nc1cccc(OCc2ccc3ccccc3n2)c1 | – | 12.6 µM (active) and 1 µM (active) | –
COc1cc(/C=C(\C#N)C(=O)c2ccc(O)c(O)c2)cc(I)c1O | – | 15.8 µM (active) | 8.66% (inactive)
CC(=O)NNC(=O)N1Cc2ccccc2Oc2ccc(Cl)cc21 | -8.52% (inactive) | – | 13.5% (inactive)
CNCCNS(=O)(=O)c1cccc2cnccc12 | – | inactive | -11.3% (inactive)
N[C@@H](Cc1c[nH]c2ccccc12)C(=O)O | 4% (inactive) | – | -12.3% (inactive)
COc1cc(CNC(=O)CCCCCCC(C)C)ccc1O | -1.77% (inactive) | – | 7.5% (inactive)
O=C(O)C1=CCCN(CCON=C(c2ccccc2)c2ccccc2)C1 | 5.02% (inactive) | – | -1.26% (inactive)
O=C(N[C@@H](Cc1ccccc1)C(=O)CCl)OCc1ccccc1 | – | 3.16 µM (active) | -11.8% (active)
CCCCOC(=O)NS(=O)(=O)c1sc(CC(C)C)cc1-c1ccc(Cn2c(CC)nc3c(C)cc(C)nc32)cc1 | – | 31.6 µM (active) | –
